Test results taken from ChEMBL document CHEMBL1201862, “PubChem BioAssay data set” (2004).
The campaign covered roughly 310,000 compounds. About 17,000 (5.5%) were called active. Another 11% or so got no clear call; they are omitted. The calls are words filed in the database; no cut-off is given here. Only a selection was taken, and actives are over-represented in it overall.

molecular target: T1, Nuclear receptor ROR-gamma (Mus musculus) (UniProt P51450); assay: qHTS for inhibitors of ROR gamma transcriptional activity.; type: functional
T1 sequence (whole entry): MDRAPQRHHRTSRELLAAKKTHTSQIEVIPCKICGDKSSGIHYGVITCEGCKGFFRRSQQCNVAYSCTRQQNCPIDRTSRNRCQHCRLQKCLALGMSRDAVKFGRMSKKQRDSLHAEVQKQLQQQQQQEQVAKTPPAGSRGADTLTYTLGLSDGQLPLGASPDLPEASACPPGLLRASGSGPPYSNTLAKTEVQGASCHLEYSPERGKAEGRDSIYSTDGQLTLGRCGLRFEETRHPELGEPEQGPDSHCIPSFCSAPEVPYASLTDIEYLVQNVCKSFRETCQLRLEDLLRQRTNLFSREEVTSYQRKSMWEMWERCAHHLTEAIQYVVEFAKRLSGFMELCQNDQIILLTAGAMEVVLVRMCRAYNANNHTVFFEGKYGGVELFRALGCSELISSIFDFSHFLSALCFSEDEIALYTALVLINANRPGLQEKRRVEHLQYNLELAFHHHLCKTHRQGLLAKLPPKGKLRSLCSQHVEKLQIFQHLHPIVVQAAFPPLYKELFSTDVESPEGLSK

Row | SMILES | Potency
1 | O=C(/C=C/c1ccc(Cl)cc1)c1cccs1 | 15.8 µM (active)
2 | c1ccc(-n2ncc3c(NCc4cccnc4)ncnc32)cc1 | 501 µM (active)
3 | COc1ccccc1/C=C/C(=O)c1cccs1 | 25.1 µM (active)
